# Screens as filed in PubChem.
# Anesthetic bind – binds horse apoferritin like a general anesthetic | apoferritin/1-aminoanthracene competitive binding, fluorescence | Potency, µM (top dose mostly 77.5 µM), without a hit: at the highest dose activity change, negative = displacement, hits mostly inhibitors | 0.074% of 350,000 active | AID 485281; further: potency means the concentration at half of the fitted maximal effect; on the % scale 0 is the no-effect control and ±100 the full control effect; nearly all actives have a fitted effect of over 20% in size
#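 Horse-spleen apoferritin (10 uM) in 50% saturated 1-aminoanthracene in PBS was incubated 10 min at room temperature with compound. Fluorescence (ex 380, em 535 nm) was normalized to free and bound 1-AMA, with concentration-response fitted by a four-parameter Hill equation.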
# CBFb-RUNX1 inh – CBF-beta/RUNX1 interaction disruption. AID 1477. Q01196+Q13951. 230,000 tested, under 10 active. AlphaScreen CBFb-His/RUNX1-biotin binding, biochemical. Potency, µM (top dose mostly 59.8 µM), inactives show at the top dose activity, negative = inhibition, hits mostly inhibitors; further: % of control where 0% means no effect
# Target sequence (Q01196 whole entry, looked up): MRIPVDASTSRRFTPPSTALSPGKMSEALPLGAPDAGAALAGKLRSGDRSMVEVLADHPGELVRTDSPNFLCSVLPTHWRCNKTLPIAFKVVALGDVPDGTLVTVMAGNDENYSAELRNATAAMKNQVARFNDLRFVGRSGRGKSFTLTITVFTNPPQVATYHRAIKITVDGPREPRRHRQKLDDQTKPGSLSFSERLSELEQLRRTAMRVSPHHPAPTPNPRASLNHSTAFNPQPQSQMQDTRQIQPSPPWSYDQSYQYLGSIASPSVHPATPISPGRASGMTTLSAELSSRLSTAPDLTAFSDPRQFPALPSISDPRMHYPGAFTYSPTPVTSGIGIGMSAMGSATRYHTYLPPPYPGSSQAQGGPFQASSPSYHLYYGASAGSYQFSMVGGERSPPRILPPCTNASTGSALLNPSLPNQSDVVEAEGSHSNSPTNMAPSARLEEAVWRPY
# Target sequence (Q13951 whole entry, looked up): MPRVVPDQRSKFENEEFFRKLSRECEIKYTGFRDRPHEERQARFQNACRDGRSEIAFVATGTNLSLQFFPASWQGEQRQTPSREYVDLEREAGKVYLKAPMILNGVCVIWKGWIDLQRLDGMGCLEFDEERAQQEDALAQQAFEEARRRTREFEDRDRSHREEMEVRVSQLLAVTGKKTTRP
#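 Room-temperature protein-protein interaction test with 30 nM each of His-tagged CBF-beta and biotinylated RUNX1, 15 min with compound, then 90 min with nickel plus streptavidin beads. Signal read in AlphaScreen mode.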
# Integrin act MD – activates integrin-mediated alleviation for muscular dystrophy. alpha7betagal myoblasts, beta-gal FDG fluorescence, 48 h. 0.064% of 350,000 active. Potency, µM (doses to about 38.3 µM), for inactives: at the top dose activation, hits mostly activators;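 further: potency means the concentration at half of the fitted maximal effect; 100% = response of the positive control SU9516; nearly all actives have a fitted effect of over 60% in size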
#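 Alpha7betagal+/- myoblasts (passage 13) were plated 16-24 hr, then exposed to compounds (1:260 dilution of DMSO stock) for 48 hours at 37C. After MPER lysis, β-galactosidase reporter activity was read as FDG fluorescence (ex 480/em 540) after 30 minutes.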
# GRP78 ERSR act – inducers of ER stress response in human glioma cells; U87-MG GRP78 promoter luciferase reporter, 16 h; Potency, µM, inactives show at the top dose activation, usual class: activators; 0.02% of 420,000 active; AID 602332; further: potency means the concentration at half of the fitted maximal effect; series mostly up to about 76 µM; % of control where 0% means no effect; nearly all actives have a fitted effect of over 35% in size
#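 Stably transfected U87-MG human glioma cells carrying a GRP78-based luminescent sensor were seeded at 1000 cells/well, pin-dosed with compounds and incubated 16 h. Luciferase reagent was then added, and end-point luminescence was read after 10 min at room temperature.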
# ClpP mod – qHTS Assay for Activators of ClpP; purified B. subtilis ClpP, FRET peptide cleavage, 20 min; AID 651965, 2013; ATP-dependent Clp protease proteolytic subunit (Bacillus subtilis (strain 168)), P80244; Potency, µM (series often up to 57.5 µM), for the others: top-dose activity change, negative = active; 1.9% of 340,000 active; active means well fitted falling curve with a large enough effect; inconclusive means small, poorly fitted or top-dose-only effect; inactive means no such curve, though single readings can be large or run the other way; further: potency means the concentration at half of the fitted maximal effect; the source files actives as falling curves though it sought activators and does not explain the sign; nearly all actives have a fitted effect of over 65% in size
#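 Purified B. subtilis ClpP, 10 microg/mL final in Tris/HCl pH8 with KCl, BSA, glycerol and Tween-20, cleaved an Abz/nitrotyrosine-quenched decapeptide. Fluorescence (ex 320, em 430) was read at 0 and 20 min at room temperature. Delta was normalized to 5.8 microM ADEP and DMSO/no-enzyme controls.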
# N370S GC – inhibits or activates N370S mutant glucocerebrosidase. P04062. N370S GC spleen homogenate, 4MU-glucoside fluorescence. 0.092% of 330,000 active. Potency, µM (top dose mostly 59.4 µM), inactives show at the top dose activity change, negative = inhibition, actives largely listed as inhibitors;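 further: potency means the concentration at half of the fitted maximal effect; 0% = full enzyme activity and -100% = no enzyme basal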
# * = called active by the depositor; ? = inconclusive; . = not tested or not shown; ! = a repeat was not active; [ ] = remark or other dose. The full list was thinned out, with hits kept by preference. Unless noted, the call rests on the fitted dose curve; in most records, active means well fitted curve in the direction sought with a large enough effect; inconclusive means small, poorly fitted or top-dose-only effect, or another doubt; inactive means no such curve, though single readings can be large; an effect the other way counts as inactive or inconclusive.
SMILES,Anesthetic bind,CBFb-RUNX1 inh,Integrin act MD,GRP78 ERSR act,ClpP mod,N370S GC
COCC(=O)Nc1cccc(-c2nc3cccnc3s2)c1,45%,.,.,-2%,5%,.
CCc1nn2c(=O)cc(COC(=O)c3cccc(NC(=O)CCc4ccccc4)c3)nc2s1,-4%,.,.,-3%,32µM*,.
Cc1ccc(S(=O)(=O)c2cn(Cc3ccccc3)c3cc(N4CCOCC4)c(F)cc3c2=O)cc1,-5%,.,.,0%,28µM*,.
CC(O)(c1ccccc1)[N+]1(CC(=O)c2ccccc2)C=CC=C1 (stereo not drawn),.,.,.,0%,-3%,.
COc1ccccc1N1CCN(c2ncnc3c2c(-c2ccccc2)cn3-c2cccc(C)c2)CC1,-11%,.,.,-2%,11µM*,.
O=C(O)COCC(=O)N1CCN(C2c3ccccc3-c3ccccc32)CC1,4%,8%,-7%,2%,.,-15%
CCn1cc(C(=O)NCc2ccc3c(c2)OCO3)c(=O)c2cc(F)c(N3CCN(C(=O)c4ccco4)CC3)cc21,-17%,-1%,-38%,-3%,25µM*,-11%
CC1CCN(c2nc(-c3ccc(C(C)(C)C)cc3)nc3ccccc23)CC1,-11%,.,.,-2%,?,.
CN1C(=O)CSc2ccc(NC(=O)NCCC3=CCCCC3)cc21,22µM*,1%,-7%,-1%,0%,0%
COC(=O)Cn1ncc2c3ccccc3n(C)c2c1=O,-12%,5%,6%,0%,14µM*,-8%
CCOC(=O)c1c(-c2cccc([N+](=O)[O-])c2)cn2ccccc12,?,-5%,-37%,-1%,.,7%
Cc1ccc(N=Nc2[nH]c3ccccc3c2O)cc1,-2%,-19%,0%,4%,25µM*,4%
Cc1cccc(N2CCN(c3nc4ccc(C)cc4n4cnnc34)CC2C)c1 (stereo not drawn),4%,.,.,1%,32µM*,.
CC(C)(C)CC(C)(C)N=C1Nc2ccc(Cl)cc2NC12C[C@H]1CCC(=O)N3CC[C@@H](C2)[C@@H]13 (stereo partly drawn),.,.,.,-12%,2%,.
CC(=O)n1cc(N(C(=O)CCl)c2ccc(C)cc2)c2ccccc21,3%,0%,-61%,-14%,.,-27%
Cc1ccc(NC2=C/C(=N/S(=O)(=O)c3cccs3)c3ccccc3C2=O)cc1,-10%,-27%,-62%,-12%,-19%,-13%
O=C(CNc1cccc2ccccc12)c1ccc([N+](=O)[O-])cc1,-8%,-1%,-12%,-4%,5.6µM*,-1%
O=S1(=O)CCO[C@H]2CCCC[C@@H]2N1Cc1ccccc1,.,.,.,-4%,-1%,.
COc1ccc(Cn2c(=O)[nH]c3cc(C(=O)NCCCN4CCCC4)ccc3c2=O)cc1,-20%,0%,-19%,-4%,-16%,?
NC(=O)Nc1ccc(/C=C2\C=Cc3ccccc32)cc1,.,.,.,4%,-7%,.
O=C(Nc1nnc(-c2ccc(Cl)cc2)o1)Nc1ccccc1Cl,-7%,3%,4%,0%,28µM*,-1%[12.8 µM]
O=S(=O)(Nc1cccc2ccccc12)N1CCCC1,?,6%,-12%,1%,28µM*,23%
COCc1cc(=O)n2[nH]c(-c3ccc(C)cc3)cc2n1,-12%,-3%,22%,2%,20µM*,6%
O=c1c(-c2ccc(O)cc2)coc2cc(O)cc(O)c12,3%,11%,-11%,-11%,-3%,16µM*!
O=C(O)c1cc(Cl)c2ccccc2c1O,-2%,-7%,14%,1%,28µM*,8%
SMILES,Anesthetic bind,CBFb-RUNX1 inh,Integrin act MD,GRP78 ERSR act,ClpP mod,N370S GC
CC(=O)Nc1ccc(Nc2nc(-c3ccccc3)nc3ccccc23)cc1,52%,-2%,2%,-7%,4%,6.3µM*
Cn1c(=O)[nH]c(=O)c2c1nc(Br)n2C/C=N/NC(=O)c1ccccc1,-15%,1%,-11%,3%,.,-17%
O=c1c2ccccc2nc2n1CCc1c-2[nH]c2ccccc12,.,8%,.,?,4%,-3%
COCCNC(=O)C(=O)N/N=C(\C)CC(=O)Nc1ccc(Cl)cc1Cl,-11%,-10%,-3%,-1%,28µM*,-11%
c1ccc(CCc2nnc3n2CCN(Cc2ccc4ccccc4n2)CC3)cc1,.,.,.,-2%,.,.
CCOC(=O)C1=C(C)NC(C)=C(C(=O)OCC)C1c1c(F)c(F)c(F)c(F)c1F,.,.,.,-13%,.,.
NC(=O)c1cccnc1Oc1ccc(Cl)cc1Cl,5%,7%,10µM*,3%,.,6%
CC(Nc1nc(N2CCCCC2)nc2ccccc12)c1ccccc1 (stereo not drawn),?,-4%,-70%,-4%,28µM*,?
COC(=O)c1cc(CNC(=O)c2cccc(F)c2)cc(NC(=O)c2ccccc2OC)c1,.,.,.,-1%,.,.
Cc1ccc(S(=O)(=O)N(CC(=O)NC2CC2)c2ccc(C)c(Cl)c2)cc1,-5%,.,0%,-2%,16µM*,-5%
Cc1nn2c(N3CCCC3)cc(C(C)C)nc2c1-c1ccccc1,-6%,11%,-64%,0%,35µM*,3%
O=[N+]([O-])c1ccc(O)c(-c2nn[nH]n2)c1,-6%,-12%,8%,3%,25µM*,-5%
COc1ccccc1N(C)S(=O)(=O)c1ccc(Cl)c(C(=O)NNC(=O)c2ccccc2O)c1,-11%,.,0%,1%,0%,-30%
CCOc1ccc(-c2oc3ccccc3c(=O)c2O)cc1OCC,126%,.,.,-2%,32µM*,.
Cc1cc(NC(=O)c2cc(-c3ccc(C)s3)nc3ccccc23)no1,56%,-2%,-3%,-1%,5%,?
COc1ccc(N2CCN(c3oc(-c4ccccc4OC)nc3C#N)CC2)cc1,83%,-11%,6%,3%,?,-14%
Cc1ccc(Nc2cc(C)nc(-c3ccccc3)n2)cc1,-8%,.,1%,4%,-5%,3.2µM*
Cc1cc(C)c2c(N)c(C(=O)Nc3ccccc3Br)sc2n1,-11%,.,-2%,-6%,4%,?
CN(C)c1ccc(C=O)cc1Cl,.,.,.,-2%,0%,.
C=C1C=C(C)n2ncc(C(=O)Nc3cccc4cnccc34)c2N1,.,.,.,-1%,-8%,.
C[C@H]1C[C@@H]2[C@H]([C@@H](O)C[C@@]3(C)[C@H]2CC[C@]3(O)C(=O)COC(=O)CCC(=O)O)[C@@]2(C)C=CC(=O)C=C12,.,.,.,-1%,.,.
